Measured values from PubChem BioAssay AID1051 (The Scripps Research Institute Molecular Screening Center, 2008).
Hit rate of the full screen: of about 99,000 compounds, about 340 (0.34%) were called active. This is one part of a sample in which actives are shown more often than they occur. Rule as the data show it: active = TR-FRET ratio above about 2300; inactive = the rest.

Assay: signal artefacts in PPARgamma/SRC-1 readout – biochemical, TR-FRET emission ratio, artefact control for PPARgamma SRC-1 recruitment agonists, primary screen (AID 1051)
Conditions: TR-FRET detection artefact counter-screen, at 8 µM, hits give high values

SMILES	TR-FRET ratio
COc1cc(/C=C/C(=O)OCC(=O)N2CCOCC2)ccc1OCC#N	1960 (inactive)
CCOC(=O)Cc1csc(NC(=O)CSc2ccc(Br)cc2)n1	1780 (inactive)
Cc1ccnc(NS(=O)(=O)c2ccc(NC(=O)c3ccc(S(=O)(=O)N(C)C)cc3)cc2)n1	1700 (inactive)
COc1cc(NC(=O)COC(=O)CSc2ccc3ccccc3c2)c(C)cc1[N+](=O)[O-]	1730 (inactive)
CC(C)CNC(=O)C(=O)Nc1ccc(N(C)C)cc1	1880 (inactive)
CCCOc1ccc(N/C=C/C(=O)C(C)(C)C)cc1	1770 (inactive)
S=c1[nH]nc(COc2ccccc2)n1-c1ccccc1	1980 (inactive)
Cc1ccc(C(=O)NC(=S)Nc2ccccc2C)cc1	1630 (inactive)
COc1cccc(NC(=S)NCc2ccccn2)c1	1990 (inactive)
Cc1ccc(C(=O)NCC(=O)O)cc1S(=O)(=O)N1CCCCC1	1790 (inactive)
O=S(=O)(Nc1cc(S(=O)(=O)N2CCOCC2)ccc1N1CCCC1)c1cccs1	1650 (inactive)
CCOC(=O)CCCNC(=O)COC(=O)/C=C/c1ccc2c(c1)OCO2	1620 (inactive)
CCOC(=O)C1CCCN(C(=O)c2cccc(S(=O)(=O)N3CCOCC3)c2)C1 (centres undefined)	1820 (inactive)
C/C(=N/OC(=O)c1cccc(C(F)(F)F)c1)c1cnccn1	1580 (inactive)
CC1CCCN(S(=O)(=O)c2ccc(N(C(=O)c3cnccn3)C(C(=O)NC3CCCCC3)c3cccs3)cc2)C1 (centres undefined)	1760 (inactive)
CC(=O)NC1=NN(C(C)=O)C(C)(c2ccc(C)cc2)S1 (centres undefined)	1950 (inactive)
Cc1nn(C)c(C)c1S(=O)(=O)N1CCC(CO)(Cc2ccc(Cl)cc2)CC1	1980 (inactive)
CCCC(=O)OCC(=O)Nc1cc(Cl)ccc1[N+](=O)[O-]	1580 (inactive)
Cc1cccc(-c2nc3ccccc3c(=O)n2NC(=O)Cc2ccc(Cl)cc2)c1	1630 (inactive)
O=C(Nc1ccc([N+](=O)[O-])cc1)C1(c2ccccc2)CCOCC1	1740 (inactive)
O=C(Nc1ccccc1)N1CCN(C(=O)Nc2ccccc2)CC1	1700 (inactive)
CCc1[nH]nc(C(=O)N2CCCC(CNS(=O)(=O)c3cccs3)C2)c1C (centres undefined)	1580 (inactive)
CC(OC(=O)c1ccc2ccccc2n1)C(=O)c1ccccc1 (centres undefined)	1760 (inactive)
CCSC1=NCCN1C(=O)c1ccc(S(=O)(=O)N(CC)CC)cc1	1800 (inactive)
COc1ccc(Cc2nnc(NC(=O)Cc3cccs3)s2)cc1	1780 (inactive)

SMILES	TR-FRET ratio
Cc1nc2ccc(NC(=S)N3CCC(C)CC3)cc2nc1C	1940 (inactive)
COc1ccc(/C=C(\C#N)C(=O)ONC2=NCCCCC2)cc1	1820 (inactive)
CCOC(=O)Cc1csc(SCc2cc(=O)oc3cc(O)ccc23)n1	1620 (inactive)
COc1ccc(S(=O)(=O)N(C)C)cc1NC(=O)CSc1ncccn1	1990 (inactive)
C=CCn1c(=NC(=O)c2ccc(S(=O)(=O)N3CCCC3)cc2)sc2cc(NC(C)=O)ccc21	1920 (inactive)
CC(NC(=O)COC(=O)c1ccc2c(c1)OCO2)c1ccccc1 (centres undefined)	1700 (inactive)
O=C(Nc1ccncc1)c1cc(-c2ccccn2)nc2ccc(Br)cc12	1860 (inactive)
Cc1ccc(N2C(=O)C(NC(=O)c3c(F)cccc3F)(C(F)(F)F)C3=C2CC(C)(C)CC3=O)cc1 (centres undefined)	1770 (inactive)
O=C(CO/N=C/c1ccccc1OC(F)F)NC1CCCC1	2060 (inactive)
CCn1c(=O)cc(SCC(=O)NCCC2=CCCCC2)c2ccccc21	2120 (inactive)
CC1(C)C(C=C(Cl)Cl)C1C(=O)N(Cc1ccc(Cl)cc1)C1CCS(=O)(=O)C1 (centres undefined)	1570 (inactive)
Cc1ccc(-c2cc(C(=O)NCc3cn(C)nc3C)c3cc(Br)ccc3n2)cc1	2880 (active)
Cc1nc2ccccc2n1CC(=O)N/N=C/c1cccnc1	1750 (inactive)
CCOc1ccc(/C=N/NC(=O)C(C)Sc2ccccn2)cc1OCC (centres undefined)	1650 (inactive)
Cc1ccc(NS(=O)(=O)c2cccs2)cc1S(=O)(=O)N1CCCCCC1	2400 (active)
CCC(=O)N1c2ccccc2NC2=C(C(=O)CCC2)C1c1ccco1 (centres undefined)	1690 (inactive)
COc1ccc(C)cc1NC(=S)Nc1ccccc1SC	1550 (inactive)
O=C(NCc1ccccn1)c1cc(Br)ccc1Cl	1780 (inactive)
CC(NC(=O)CCC(=O)N1CCN(S(=O)(=O)c2ccc(Cl)cc2)CC1)c1ccccc1 (centres undefined)	2170 (inactive)
CS(=O)(=O)N(CC(=O)NC1CCCC1)Cc1ccc(F)cc1	1700 (inactive)
Cc1cccc(-c2ncc(CN3CCC(CO)(CCCc4ccccc4)CC3)cn2)c1	1880 (inactive)
N#Cc1c(NC(=O)C2CC(Cl)=CCC2C(=O)O)sc2c1CCCCC2 (centres undefined)	1990 (inactive)
N#Cc1ccc(C(=O)Nc2nc(-c3cccs3)c(C(=O)C(F)(F)F)s2)cc1	2000 (inactive)
O=C(CCc1ccc(S(=O)(=O)N2CCOCC2)cc1)NN=C1CCCCCCC1	1980 (inactive)
C/C(N)=C(/C#N)C(=O)COC(=O)c1cc(-c2ccccc2)nc2ccc(Br)cc12	1910 (inactive)

SMILES	TR-FRET ratio
Cc1ccc(S(=O)(=O)NCCC(=O)Nc2ccc(C)c(Cl)c2)cc1C	1870 (inactive)
CSc1c(SCc2ccccc2)cnn(Cc2ccccc2)c1=O	2320 (active)
Cc1nc(N)c(Br)c(C)c1Br	1890 (inactive)
CCc1nnc(NC(=O)/C=C/c2ccc(C)o2)s1	1650 (inactive)
CC(C)N(C(=O)Cn1cc(SCC(=O)N2CCCC2)c2ccccc21)C(C)C	1650 (inactive)
COc1ccc(CCC(=O)OCC(=O)Nc2ccc(C)c(S(=O)(=O)N(C)C)c2)cc1	1760 (inactive)
Cc1sc2nc(CC(N)=O)[nH]c(=O)c2c1-c1ccccc1	1690 (inactive)
C/C(N)=C(/C#N)C(=O)COC(=O)C1CCN(C(=O)c2ccc(Cl)cc2)CC1	1880 (inactive)
Cc1ccccc1-c1n[nH]c(=S)n1/N=C/c1ccc(-c2ccccc2Br)o1	2950 (active)
CNC(=O)NC(=O)C(OC(=O)c1cccc(S(=O)(=O)N2CCCCC2)c1)c1ccccc1 (centres undefined)	1550 (inactive)
CC(C)n1c(=O)[nH]c2cc(C(=O)Nc3ccccc3)ccc21	1850 (inactive)
O=C(Nc1nnc(-c2ccco2)o1)c1ccc(S(=O)(=O)N2CCOCC2)cc1	1880 (inactive)
C/C(=N/O)c1ccc(N2C(=O)C3C4C=CC(C3C2=O)C2C3C(=O)N(c5ccc(/C(C)=N/O)cc5)C(=O)C3C42)cc1 (centres undefined)	1760 (inactive)
Cc1nn(C)c(C(=O)NNC(=S)NC2CCCCC2)c1Cl	1630 (inactive)
Cc1ccc2nc(-c3cccc(Br)c3)cc(C(=O)Nn3cnnc3)c2c1	1660 (inactive)
CC(=O)OC(COc1ccc(F)cc1)Cn1cnc2ccccc21 (centres undefined)	1950 (inactive)
COc1ccccc1-c1nnc(NC(=O)c2cccc(N3C(=O)CCC3=O)c2)o1	1920 (inactive)
O=C(CCC1CCCN(C(=O)Cc2ccc(F)cc2)C1)N1CCN(c2ccccn2)CC1 (centres undefined)	1640 (inactive)
CCOc1cc(CNn2c(C)nnc2SCC(=O)NC(C)(C)C)ccc1OCC(=O)NC(C)(C)C	1840 (inactive)
CCOc1cnc(-c2c(-c3ccccc3Cl)noc2C)o1	1830 (inactive)
Cc1noc(C)c1COc1cccc(C(=O)Nc2cccnc2)c1	1740 (inactive)
COc1ccc(OCC(=O)Nc2nnc(-c3ccco3)s2)cc1	2500 (active)
CC1CCCCC1NC(=O)COC(=O)Cc1ccc(Br)cc1 (centres undefined)	1500 (inactive)
O=C(CSc1cccc[n+]1[O-])NCCCc1ccccc1	1620 (inactive)
CSc1ccc(CN2C(=O)NC3(CCCCCC3)C2=O)cc1	1630 (inactive)

SMILES	TR-FRET ratio
CCC(CC)C(=O)N1CCN(c2cccc(C)c2C)CC1	1600 (inactive)
O=C(NNS(=O)(=O)c1ccc(F)cc1)c1cnccn1	1930 (inactive)
Cc1cc(CNCc2c(C(=O)N(C)Cc3ccccc3)nc3ccccn23)nn1C	1760 (inactive)
CCOC(=O)c1sc(-c2cccc([N+](=O)[O-])c2)cc1N	1540 (inactive)
Cn1c(N)c(C(=O)COC(=O)c2ccccc2NCc2ccco2)c(=O)n(C)c1=O	1870 (inactive)
O=C(NNC1=C(C(=O)C(F)(F)F)CCC1)c1ccncc1	1980 (inactive)
CC1CC(C)(C)NC(=S)N1CCC(=O)N1CCN(Cc2ccccc2)CC1 (centres undefined)	1810 (inactive)
Cc1cccc(OCc2ccc(C(=O)Nc3ccc(F)cc3)cc2)c1	1720 (inactive)
CS/C(=C\[N+](=O)[O-])Nc1ccc(C)cc1	1980 (inactive)
OCC1(CCc2ccccc2)CCN(Cc2ccc3nsnc3c2)CC1	2510 (active)
Cc1ccccc1CN(c1ccc(C(=O)NCC2CCCO2)cc1)S(C)(=O)=O (centres undefined)	1760 (inactive)
CNS(=O)(=O)c1ccc(N2CCCC2=O)c([N+](=O)[O-])c1	1690 (inactive)
CCN(CC)C(=O)Cn1cc(S(=O)(=O)CC(=O)NCc2ccc3c(c2)OCO3)c2ccccc21	1870 (inactive)
COc1cccc(NC(=S)NC(=O)c2c(Cl)c(C)nn2C)c1	2600 (active)
S=C(Cc1ccc(Cl)cc1)N1CCOCC1	2050 (inactive)
CCc1cccc(C)c1NC(=O)COC(=O)Cc1ccsc1	1600 (inactive)
O=c1c2ccccc2c(-c2ccccc2)nn1Cc1ccccc1	1740 (inactive)
C=CCO/N=C/C1=C(O)C(C(=O)OC)C(C)(C)CC1=O (centres undefined)	1870 (inactive)
COc1ccnc(Oc2ccccc2)n1	1760 (inactive)
CCNc1ccc(C(=O)OCC(=O)N2c3ccccc3NC(=O)C2(C)C)cc1[N+](=O)[O-]	1810 (inactive)
Cc1ccc(-c2nc(-c3cccnc3)sc2CC(=O)Nc2ccc(C)c(Cl)c2)cc1	2930 (active)
COC(=O)C(C)N=Cc1ccccc1 (centres undefined)	1960 (inactive)
CSc1nc2ccccc2c(=O)n1Cc1ccc(F)cc1	1720 (inactive)
CC(=O)Nc1ccc(S(=O)(=O)Nc2ccc(-c3ccc4nnc(C)n4n3)cc2)cc1	1930 (inactive)
